The source of these data is PubChem BioAssay (NCATS).

The structures appear in SMILES notation. Inconclusive results are not listed. The source made the active and inactive calls. Calls follow the shape of the dose curve; as a rule, active = well fitted curve in the direction sought with a large enough effect; inconclusive = small, poorly fitted or top-dose-only effect, or another doubt; inactive = no such curve, though single readings can be large; an effect the other way counts as inactive or inconclusive.

For experiment [1], the target named is Glutathione peroxidase 1 (Homo sapiens) (UniProt P07203). The experiment is described as follows: Primary qHTS Assay for Inhibitors of Recombinant Selenoprotein Glutathione Peroxidase 1 (GPX1) (AID 1845191). Also: nearly all actives have a fitted effect of over 65% in size. In outline: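 Recombinant GPX1 (10 nM final) was preincubated with compound for 30 min at room temperature, then reacted with 1 mM GSH, 0.5 mM CHP, 0.5 mM NADPH and 100 nM glutathione reductase; NADPH fluorescence (340/450 nm) was read at 0 and 15 min.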
Chain of Glutathione peroxidase 1 (Homo sapiens) (P07203 whole entry, looked up): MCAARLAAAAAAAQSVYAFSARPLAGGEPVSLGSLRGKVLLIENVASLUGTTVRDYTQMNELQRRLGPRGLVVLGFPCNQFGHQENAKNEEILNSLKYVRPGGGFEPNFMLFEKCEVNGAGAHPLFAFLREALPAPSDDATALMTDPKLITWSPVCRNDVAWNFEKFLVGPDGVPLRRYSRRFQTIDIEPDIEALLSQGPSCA
In general terms: qHTS replaces the single test concentration by a dilution series.

Experiment [2] has as its target Phospholipid hydroperoxide glutathione peroxidase GPX4 (Homo sapiens) (UniProt P36969). Put plainly: Primary qHTS Assay for Inhibitors of Recombinant Selenoprotein Glutathione Peroxidase 4 (GPX4) (AID 1845192). Also: nearly all actives have a fitted effect of over 65% in size. Also: potency is read from the fitted curve at half-maximal effect. An outline of the steps: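 GR-coupled readout: 100 nM GR, 1 mM GSH, 0.5 mM NADPH; NADPH fluorescence (ex 340/em 450 nm) read at t=0 and after 15 min RT. GPX4 200 nM, preincubated 30 min with compound; substrate 0.5 mM CHP.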

Experiment [3] concerns the target Luciferin 4-monooxygenase (Photinus pyralis) (UniProt P08659). Put plainly: Primary firefly luciferase (FLuc) qHTS assay for identification of artifact compounds. (AID 1845220). Also: nearly all actives have a fitted effect of over 60% in size. In outline: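 In this counter-screen for luciferase artifacts, test compounds met substrate (10 uM each luciferin and ATP) before 10 nM enzyme started the reaction. Light output was measured 5 min later.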

A short description of experiment [4]: Primary fluorescence-based thiol-reactive (MSTI) qHTS assay for identification of artifact compounds. (AID 1845221). Also: nearly all actives have a fitted effect of over 65% in size. Also: potency is read from the fitted curve at half-maximal effect. An outline of the steps:
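Curve-fitted percent inhibition (4-parameter Hill) derived from fluorescence, Ex 525/Em 598 nm, scaled with Acetyl-MSTI and MSTI; 1 h incubation at room temperature.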

The subject of experiment [5] is Nanoluciferase (engineered Oplophorus gracilirostris luciferase). Put plainly: Primary Nanoluciferase (NLuc) qHTS assay for identification of artifact compounds. (AID 1845222).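 Also: NLuc secreted into diluted conditioned medium of S16 cells; series mostly up to about 54 µM.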 An outline of the steps:
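Using secreted nanoluciferase in S16 culture medium (0.22 um filtered, 1:55 dilution), compounds were preincubated 15 min at RT. Signal was generated with Nano-Glo reagent (1:100) over 5 min.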

Experiment [6] in a line: Primary redox qHTS assay for identification of artifact compounds. (AID 1845223). In outline: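 Amplex Red (25 uM) and HRP (250 mU/mL) in HBSS, with compounds for 15 min, then 250 uM DTT for 30 min, room temperature, dark. Fluorescence 525/598 nm read; normalized to DMSO and 10 uM DA3003; Hill fit.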

Chain of Phospholipid hydroperoxide glutathione peroxidase GPX4 (Homo sapiens) (P36969 whole entry, looked up): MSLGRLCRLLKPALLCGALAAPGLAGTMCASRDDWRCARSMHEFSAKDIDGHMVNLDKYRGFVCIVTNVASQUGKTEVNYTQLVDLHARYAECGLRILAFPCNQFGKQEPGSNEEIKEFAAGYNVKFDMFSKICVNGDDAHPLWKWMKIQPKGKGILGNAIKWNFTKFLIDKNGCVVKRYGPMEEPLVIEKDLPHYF

Take `CCn1c(-c2nonc2N)nc2c(C#CC(C)(C)O)ncc(OCC3CCCNC3)c21` (centres undefined): the Potency entry in experiment [1], in experiment [2], in experiment [3], in experiment [4], in experiment [5] and in experiment [6] was “inactive” throughout.
Turning to `COCCNCc1ccc(-c2cc3nccc(Oc4ccc(NC(=O)C5(C(=O)Nc6ccc(F)cc6)CC5)cc4F)c3s2)nc1`, the Potency entry in experiment [1], in experiment [2], in experiment [3], in experiment [4], in experiment [5] and in experiment [6] was “inactive” in each case.
As to `CCOc1cccc(NC(=O)c2ccc(N3CCCC3)c(C(F)(F)F)c2)c1`, the Potency result in experiment [1], in experiment [2], in experiment [3], in experiment [4], in experiment [5] and in experiment [6] was “inactive” in each case.
Turning to `CCn1c(=O)c(-c2ccc(Cl)cc2Cl)cc2cnc(Nc3ccc(N4CCNCC4)c(F)c3)nc21`, the Potency result in experiment [1], in experiment [2], in experiment [3], in experiment [4], in experiment [5] and in experiment [6] was “inactive” in each case.
As for `CCCCNc1ncc(C(=O)NCc2ccc(-n3ccnc3)cc2)c(NC2CCC(O)CC2)n1` (centres undefined), the Potency result in experiment [1], in experiment [2], in experiment [3], in experiment [4], in experiment [5] and in experiment [6] was “inactive” throughout.
Consider `O=C(Nc1ccc(C(F)(F)F)cn1)N1CCN(c2ncccc2C(F)(F)F)CC1`, for which the Potency result in experiment [1], in experiment [2], in experiment [3], in experiment [4], in experiment [5] and in experiment [6] was “inactive” throughout.
As to `C=C1CC[C@@H]2[C@](C)(CO)[C@H](O)CC[C@@]2(C)[C@@H]1/C=C/C1=CCOC1=O`, the Potency entry in experiment [1], in experiment [2], in experiment [3], in experiment [4], in experiment [5] and in experiment [6] was “inactive” each time.
`O=C(CSc1nc2ccccc2c(=O)n1-c1ccccc1)Nc1ccc2c(c1)CCC2`: the Potency result in experiment [1], in experiment [2], in experiment [3], in experiment [4], in experiment [5] and in experiment [6] was “inactive” each time.
`Cc1cc(C)cc(-c2cnc3cc(Cl)c(-c4cccc(O)c4)cc3c2OCCCN)c1`: the Potency entry in experiment [1], in experiment [2], in experiment [3], in experiment [4], in experiment [5] and in experiment [6] was “inactive” in each case.
Turning to `COc1ccccc1OCCNCC(O)CCOc1cccc2[nH]c3ccccc3c12` (centres undefined), the Potency entry in experiment [1], in experiment [2], in experiment [3], in experiment [4], in experiment [5] and in experiment [6] was “inactive” each time.
Turning to `O=C([C@@H]1CCCN(c2ccc3[nH]c(C4(n5cc(Cl)cn5)CC4)nc3n2)C1)N1CCCC1`, the Potency result in experiment [1], in experiment [3], in experiment [4], in experiment [5] and in experiment [6] was “inactive” throughout. Besides, the Potency in experiment [2] is 25.5 µM (active).
`CCC(C)/C=C(C)/C=C/C1=CC2=CC(=O)C3(C)OC(C)(O)C(C(=O)OC)C3C2=CO1` (centres undefined): the Potency result in experiment [1], in experiment [2], in experiment [3], in experiment [4], in experiment [5] and in experiment [6] was “inactive” each time.
On to `Cc1ccc(OC[C@H](O)[C@H](C)NC(C)C)c2c1CCC2`, for which the Potency entry in experiment [1], in experiment [2], in experiment [3], in experiment [4], in experiment [5] and in experiment [6] was “inactive” throughout.
As to `O=C(Nc1ccccc1)c1ccc(Nc2nnc(-c3ccc(O)cc3)c3ccccc23)cc1`, the Potency result in experiment [1], in experiment [2], in experiment [3], in experiment [4], in experiment [5] and in experiment [6] was “inactive” each time.
Regarding `C/C=C/C=C/C=C/C(=O)O[C@@H]1C=C2COC(=O)[C@]2(O)[C@@]2(C)CCCC(C)(C)[C@H]12`, the Potency result in experiment [1], in experiment [2], in experiment [3], in experiment [4], in experiment [5] and in experiment [6] was “inactive” each time.
As to `CC1=C(C(=O)Nc2cc(Cl)ccc2Cl)C(c2ccco2)C2=C(CCCC2=O)N1` (centres undefined), the Potency result in experiment [1], in experiment [2], in experiment [3], in experiment [4], in experiment [5] and in experiment [6] was “inactive” each time.
Turning to `COC1CC(=O)C23C(=O)NC(Cc4c[nH]c5ccccc45)C2C(C)C2(C)OC2C3/C=C/CC(C)CC1O` (centres undefined), the Potency result in experiment [1], in experiment [2], in experiment [3], in experiment [4], in experiment [5] and in experiment [6] was “inactive” in each case.
Take `O=C(Nc1cccnn1)N1CCN(c2nccc(-c3ccc(F)c(F)c3)n2)CC1`: the Potency entry in experiment [1], in experiment [2], in experiment [3], in experiment [4], in experiment [5] and in experiment [6] was “inactive” each time.
With `C=CC(=O)N1CC(N2CCN(C(=O)CNc3cc(C4CC4)c(Cl)cc3O)CC2)C1`, the Potency entry in experiment [1], in experiment [2], in experiment [3], in experiment [5] and in experiment [6] was “inactive” in each case. In addition, the Potency in experiment [4] is 2.67 µM (active).
For `Cc1c(OCc2cccc(-c3ccc(C(=O)O)cc3)c2)cc2c(c1C)C(=O)C(C1CCCC1)C2` (centres undefined), the Potency entry in experiment [1], in experiment [2], in experiment [3], in experiment [4], in experiment [5] and in experiment [6] was “inactive” throughout.
`Cc1ccc(-c2ncc[nH]2)cc1NC(=O)c1ccc(OCc2ccccn2)cc1`: the Potency entry in experiment [1], in experiment [2], in experiment [3], in experiment [4], in experiment [5] and in experiment [6] was “inactive” throughout.
Regarding `Cc1ccc(C)c(NS(=O)(=O)c2cc(C(=O)Nc3ccccc3-c3ccccc3)ccc2C)c1`, the Potency result in experiment [1], in experiment [2], in experiment [3], in experiment [4], in experiment [5] and in experiment [6] was “inactive” throughout.
In the case of `CC(C)n1cnc2c(-c3cnc(N)nc3)nc(N3CCOCC3)nc21`, the Potency entry in experiment [1], in experiment [2], in experiment [3], in experiment [4], in experiment [5] and in experiment [6] was “inactive” in each case.
Take `COc1cc2ncnc(Nc3cccc(I)c3)c2cc1OC`: the Potency entry in experiment [1], in experiment [2], in experiment [3], in experiment [4], in experiment [5] and in experiment [6] was “inactive” in each case.
